# Assay results as given in the supplement of paper PMC6555819.
# Columns and labels:
# Test in all cases: PBM binding z-score (relative to random genomic background probes); higher = stronger binding; sequences stand for … in GC…GCGATTGACAGCGTAGAATGAAGG
# [1] = tested on: RARb homodimer (NR concentration 270 nM)
# Procedure, shortened: (§1)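 Custom Agilent 4×180K protein-binding microarrays carried double-stranded probes. Their 34-nt variable regions held direct-repeat seeds, single-nucleotide variants, half-site ablations and random human genomic background sequences. Arrays were incubated 1 h with ligand-free nuclear receptor dimers in PBS pH 7.4, 2% milk, 0.02% Triton X-100, 1 mM DTT, 0.2 mg/mL BSA and 0.4 mg/ml salmon testes DNA. Antibodies against each partner (one per run) detected binding, and scanned fluorescence was regression-normalized. Binding z-scores use random background probes as reference.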
# [2] = tested on: RARg:RXRa (NR concentration 270 nM, RXRa partner concentration 90 nM)
# Procedure, shortened: as §1
# [3] = tested on: RARg homodimer (NR concentration 270 nM)
# Procedure, shortened: as §1
# [4] = tested on: RXRa DBDmut IVT, anti-RXR (DBD mutation: RXRa K156A/R161A, NR concentration 90 nM)
# Procedure, shortened: as §1
# [5] = tested on: RXRa homodimer (NR concentration 180 nM)
# Procedure, shortened: as §1
# [6] = tested on: THRa:RXRa (NR concentration 90 nM, RXRa partner concentration 90 nM)
# Procedure, shortened: as §1
# [7] = tested on: THRa homodimer (NR concentration 90 nM)
# Procedure, shortened: as §1
# [8] = tested on: VDR:RXRa (NR concentration 270 nM, RXRa partner concentration 90 nM)
# Procedure, shortened: as §1
# [9] = tested on: VDR homodimer (NR concentration 270 nM)
# Procedure, shortened: as §1
Sequence,PBM binding z-score [1],PBM binding z-score [2],PBM binding z-score [3],PBM binding z-score [4],PBM binding z-score [5],PBM binding z-score [6],PBM binding z-score [7],PBM binding z-score [8],PBM binding z-score [9]
CGTCCAAGGTCAGCAGGTAAGTGAAAGCGACGTG,3.74,5.27,5.92,2.48,3.94,3.46,2,2.55,0.856
ACTAGTTGGTCAGCTGACGTCACACACAATTCGG,0.958,0.549,0.913,0.433,0.459,0.178,0.155,0.0123,-0.472
ACAGACAGGTGAGTGAAGGTAGCTCAGCTGGACG,-0.151,-0.00932,0.0793,-0.355,0.135,0.263,-0.539,-0.56,-0.688
ATCTCTAGTTAAAAGTTCAGTGAATCCCGAGGAT,2.34,1.3,1.76,0.966,0.844,0.672,0.242,1.29,2.12
ATCTATAGGTAAAAGTTCAGTGAATCCCGAGGAT,2.32,1.92,2.03,0.768,1.99,0.789,-0.138,1.28,1.46
ACTAGCAGGCCAAGGGTCACTCACGATTAGTCCG,3.79,3.91,2.97,0.459,3.93,2.56,0.409,2.69,1.07
ATCCCTAGGTAAAAGTTCAGTGAATCCCGAGGAT,2.41,1.53,1.73,0.406,1.39,1.13,0.117,0.958,1.71
CCGAGTAGCTTATGGGGCATTCAGGCAACGGTGA,-0.2,-0.278,-0.43,0.0685,-0.245,-0.153,-0.655,-0.651,-0.541
CGTGCAAGGTCAGCAGGTCAGTGAAAGCGACGTG,4.76,6.54,7.05,2.5,5.2,4.03,2.04,4.25,1.73
ACTTACGCGTCAACGAGGTTATAGCACGCGTATA,0.406,0.413,0.22,0.579,1.09,1.52,0.379,3.57,0.536
ATCGAAAGGTCGAAGGGGAGTATACCCACCCGAA,2.2,3.86,3.58,0.681,4.21,1.73,-0.345,2.67,0.649
TCTATTAGTTGAAGGGCAACCGCCGAGTCCGTTT,1.41,0.448,0.651,1.57,0.559,0.213,0.417,0.974,1.86
CCTTACGGGTCTCGAGGTTATAGCACGACGAGCG,0.421,0.66,0.422,-0.815,1.27,1.05,-0.08,0.479,0.435
